Mtb FBA inh = inhibits M. tuberculosis FBA enzyme | P9WQA3 | purified M. tuberculosis FBA, fluorescence read-out | inhibition, % at 1 µM | 360,000 compounds, 2.3% hits | AID 588726;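 further: 0% = vehicle and 100% = reference inhibitor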
UGM FP inh = inhibitors of M. tuberculosis UDP-galactopyranose mutase; inhibition, % at 10 µM; purified UGM, fluorescence polarization probe displacement; P9WIQ1; 320,000 compounds, 0.06% hits; in the data active means inhibition above about 10%, passing the limit was not always enough
RecA splice inh = blocks M. tuberculosis RecA intein splicing. 290,000 compounds, 0.75% hits. cell-free RecA intein splicing, fluorescence. P9WHJ3. inhibition, % (test concentration not listed). AID 2221; in the data active means inhibition above about 30%;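 further: 0% = vehicle wells and 100% = reference inhibitor control wells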
BH1578 lux ind = inducers of Vibrio cholerae quorum light production without autoinducers | 350,000 compounds, 0.16% hits | V. cholerae BH1578 lux reporter, luminescence, 6 h | AID 588436 | activation, % at 18.7 µM; in the data active means activation mostly above about 9.7%, no sharp cut-off
GDH-TPI counter-1 = GDH-TPI coupled enzyme inhibition counter-screen | AID 588335 | inhibition, % at 4.8 µM | GDH-TPI coupled enzyme counterscreen, NADH absorbance | 360,000 compounds, 1.2% hits; in the data active means inhibition above about 30%;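 further: 0% = DMSO wells and 100% = wells lacking the enzyme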
Rv3671c inh = inhibits the M. tuberculosis serine protease Rv3671c; P9WHR9; inhibition, % at 5.96 µM; 320,000 compounds, 0.048% hits; AID 2606; in the data active means inhibition above about 38%;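 further: extracellular domain of Rv3671c used as enzyme; 0% = enzyme with DMSO and 100% = no enzyme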
Target sequence (P9WHR9 whole entry, looked up, the tested form may be a part): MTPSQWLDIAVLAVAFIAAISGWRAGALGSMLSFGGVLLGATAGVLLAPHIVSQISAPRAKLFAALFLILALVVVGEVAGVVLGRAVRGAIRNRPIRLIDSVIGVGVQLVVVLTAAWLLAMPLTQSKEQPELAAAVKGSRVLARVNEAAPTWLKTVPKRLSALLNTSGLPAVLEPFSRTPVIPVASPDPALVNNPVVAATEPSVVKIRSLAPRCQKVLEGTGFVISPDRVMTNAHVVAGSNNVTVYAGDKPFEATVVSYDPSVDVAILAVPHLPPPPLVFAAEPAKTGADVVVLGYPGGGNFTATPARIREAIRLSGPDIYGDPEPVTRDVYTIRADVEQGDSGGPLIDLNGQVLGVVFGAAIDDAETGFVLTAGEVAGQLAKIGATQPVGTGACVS
Mtb FBA inh conf = confirmation of M. tuberculosis fructose-bisphosphate aldolase inhibitors | shares compounds with Mtb FBA inh | purified M. tuberculosis FBA, fluorescence read-out | inhibition, % at 1 µM | 5,600 compounds, 78% hits | AID 651616;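 further: 0% = vehicle wells and 100% = reference inhibitor wells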
GDH-TPI counter-2 = GDH-TPI inhibition counter-screen for FBA inhibitors; shares compounds with Mtb FBA inh; GDH-TPI coupled enzyme counterscreen, fluorescence; inhibition, % at 1 µM; 5,600 compounds, 81% hits; AID 652141; in the data active means inhibition above about 10%
The depositor's hits bear a star; i = inactive; / = not tested or not shown; + = active, no number. Sampled rows, rich in hits. Any-hit rate of the full collection: about 4.1%. Unless noted, no stated cut-off is given here; in the data, active means inhibition above about 27%; inactive means the rest.

SMILES | Mtb FBA inh | UGM FP inh | RecA splice inh | BH1578 lux ind | GDH-TPI counter-1 | Rv3671c inh | Mtb FBA inh conf | GDH-TPI counter-2
CC1CCN(C(=O)c2ncn3c2c(=O)[nH]c2cccnc23)CC1 | -1 | / | / | 0 | 8 | / | / | /
COc1ccc(-c2nc(C#N)c(NCc3ccccc3Cl)o2)cc1OC | 57* | 0 | 1 | 0 | 23 | 5 | 114* | 81*
O=C(N/N=C\c1ccco1)c1cncc(Br)c1 | / | -1 | -3 | / | / | 2 | / | /
CN(C)S(=O)(=O)c1cccc(NC(=O)c2cc(-c3cccs3)nc3ccccc23)c1 | 28* | 2 | 2 | i | 11 | -119 | 126* | 103*
COC(=O)C1=CN(Cc2ccc(OC)cc2)C=C(C(=O)OC)C1c1cc(OC)c(OC)c(OC)c1 | 48* | 0 | -17 | i | 1 | -3 | 88* | 64*
NS(=O)(=O)c1ccc(CCNC(=O)CSc2cccs2)cc1 | 97* | 0 | -1 | 0 | 1 | -19 | 87* | 56*
O=C(COC(=O)Cn1cnc2ccccc21)NCCc1ccc(Cl)cc1 | 56* | -1 | 0 | i | -3 | -7 | 46* | 36*
O=[N+]([O-])c1ccc(/C=C/C2=NN(c3ccccc3)C(c3ccco3)C2)o1 (stereo unspecified) | -2 | / | 0 | 1 | -3 | / | / | /
COc1cc(/C=N/NC(=O)c2cccnc2)ccc1OCC(=O)N1CCOCC1 | -5 | 0 | -3 | 0 | 14 | 1 | / | /
COc1cccc(-c2c(-c3cc(OC)cc(OC)c3)n(C)c3ccc(-c4ccc5cc[nH]c5c4)cc23)c1 | 34* | -1 | / | i | 33* | 3 | 58* | 43*
CN(C)CCNC(=O)c1cccc2nc3cccc(F)c3nc12 | 5 | / | / | i | 21 | / | / | /
